The campaign covered roughly 5,500 compounds. About 2,000 (36%) were called active. Not shown: some 18% with an inconclusive outcome. Cut-off read from the data, not from the text of the source: active = normalized growth mostly below about 0.91 (no sharp cut-off); inconclusive = no clear call, values can overlap the other calls; inactive = mostly above about 0.92. Some of the results follow.
Test: chemical genetic growth profiling, strain panel (AID 1159580);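 note: tested at 20 µM; growth read once vehicle control cultures reached saturation at 30 °C; 1 = growth at the plate median or of vehicle wells; lower values mean less growth of the strain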
Conditions: S. cerevisiae deletion strains, growth OD

Measured: normalized growth

CCN(CC)CCOCCOC(=O)C1(c2ccccc2)CCCC1
inactive: locus YAL013W, strain DEP1, stronger effect = lower value 0.986 | locus YAL021C, strain ccr4, stronger effect = lower value 0.986 | locus YAL026C, strain drs2, stronger effect = lower value 0.995 | locus YAL030W, strain snc1, stronger effect = lower value 0.992 | locus YAL040C, strain CLN3, stronger effect = lower value 0.988 | locus YBL061C, strain skt5, stronger effect = lower value 0.996 | locus YBR009C, strain hhf1, stronger effect = lower value 0.997 | locus YBR023C, strain chs3, stronger effect = lower value 0.987 | locus YBR171W, strain sec66, stronger effect = lower value 0.987 | locus YBR231C, strain swc5, stronger effect = lower value 0.982 | locus YBR279W, strain paf1, stronger effect = lower value 0.995 | locus YCL011C, strain gbp2, stronger effect = lower value 0.99 | locus YCL016C, strain dcc1, stronger effect = lower value 0.998 | locus YCL061C, strain MRC1 (second series), stronger effect = lower value 0.994 | locus YCL061C, strain MRC1, stronger effect = lower value 0.989 | locus YCL069W, strain vba3, stronger effect = lower value 0.994 | locus YCR088W, strain abp1, stronger effect = lower value 0.981 | locus YDL005C, strain med2, stronger effect = lower value 0.988 | locus YDL040C, strain nat1, stronger effect = lower value 0.998 | locus YDR001C, strain nth1, stronger effect = lower value 0.999 | locus YDR069C, strain doa4, stronger effect = lower value 0.984 | locus YDR137W, strain rgp1, stronger effect = lower value 0.981 | locus YDR150W, strain NUM1, stronger effect = lower value 0.995 | locus YDR159W, strain sac3, stronger effect = lower value 0.99 | locus YDR195W, strain ref2 0.966 | locus YDR297W, strain sur2, stronger effect = lower value 0.989 | locus YDR334W, strain swr1, stronger effect = lower value 0.995 | locus YDR335W, strain msn5, stronger effect = lower value 0.996 | locus YDR392W, strain spt3, stronger effect = lower value 1.01 | locus YEL003W, strain gim4, stronger effect = lower value 0.999 | locus YEL037C, strain rad23, stronger effect = lower value 0.999 | locus YEL061C, strain CIN8 (second series), stronger effect = lower value 0.999 | locus YER002W, strain NOP16, stronger effect = lower value 1 | locus YER015W, strain faa2, stronger effect = lower value 0.992 | locus YER016W, strain bim1, stronger effect = lower value 0.995 | locus YER111C, strain swi4, stronger effect = lower value 0.985 | locus YER155C, strain BEM2 (second series), stronger effect = lower value 0.992 | locus YFR010W, strain ubp6, stronger effect = lower value 1 | locus YGL167C, strain pmr1, stronger effect = lower value 0.991 | locus YGL173C, strain kem1, stronger effect = lower value 0.999 | locus YGL227W, strain vid30, stronger effect = lower value 0.981 | locus YGL240W, strain doc1, stronger effect = lower value 0.998 | locus YGL253W, strain hxk2, stronger effect = lower value 0.989 | locus YGR078C, strain PAC10, stronger effect = lower value 0.972 | locus YGR229C, strain SMI1, stronger effect = lower value 0.979 | locus YHR013C, strain ard1, stronger effect = lower value 0.969 | locus YHR027C, strain rpn1, stronger effect = lower value 0.996 | locus YHR030C, strain SLT2, stronger effect = lower value 0.967 | locus YHR079C, strain IRE1, stronger effect = lower value 0.975 | locus YHR142W, strain chs7, stronger effect = lower value 0.99 | locus YJL092W, strain hpr5, stronger effect = lower value 0.997 | locus YJL095W, strain BCK1 (second series), stronger effect = lower value 0.992 | locus YJL095W, strain BCK1, stronger effect = lower value 0.966 | locus YJL115W, strain asf1, stronger effect = lower value 0.996 | locus YJL129C, strain trk1, stronger effect = lower value 0.994 | locus YJL154C, strain vps35, stronger effect = lower value 0.998 | locus YJL164C, strain tpk1, stronger effect = lower value 0.977 | locus YJL166W, strain qcr8, stronger effect = lower value 0.997 | locus YJL187C, strain SWE1, stronger effect = lower value 0.996 | locus YJR066W, strain TOR1, stronger effect = lower value 0.917 | locus YJR075W, strain HOC1, stronger effect = lower value 0.99 | locus YKL160W, strain elf1, stronger effect = lower value 1 | locus YKR026C, strain gcn3, stronger effect = lower value 0.98 | locus YKR091W, strain srl3, stronger effect = lower value 0.992 | locus YLL001W, strain dnm1, stronger effect = lower value 0.994 | locus YLL026W, stronger effect = lower value 0.99 | locus YLL041C, strain sdh2, stronger effect = lower value 1 | locus YLR027C, strain aat2, stronger effect = lower value 0.993 | locus YLR113W, strain HOG1, stronger effect = lower value 0.931 | locus YLR221C, strain rsa3, stronger effect = lower value 0.987 | locus YLR258W, strain gsy2, stronger effect = lower value 0.979 | locus YLR262C, strain YPT6 (second series), stronger effect = lower value 0.947 | locus YLR320W, strain mms22, stronger effect = lower value 0.99 | locus YLR342W, strain FKS1, stronger effect = lower value 0.987 | locus YLR357W, strain rsc2, stronger effect = lower value 0.975 | locus YLR370C, strain arc18, stronger effect = lower value 0.998 | locus YLR384C, strain iki3, stronger effect = lower value 0.992 | locus YML120C, strain ndi1, stronger effect = lower value 0.989 | locus YMR058W, strain fet3, stronger effect = lower value 0.999 | locus YMR125W, strain sto1, stronger effect = lower value 0.987 | locus YMR129W, stronger effect = lower value 0.997 | locus YMR205C, strain PFK2, stronger effect = lower value 0.986 | locus YMR231W, strain pep5, stronger effect = lower value 0.996 | locus YMR307W, strain GAS1, stronger effect = lower value 0.986 | locus YNL071W, strain lat1, stronger effect = lower value 1.02 | locus YNL175C, strain NOP13, stronger effect = lower value 1.02 | locus YNL183C, strain NPR1, stronger effect = lower value 0.915 | locus YNL197C, strain WHI3, stronger effect = lower value 0.994 | locus YNL209W, strain ssb2, stronger effect = lower value 0.998 | locus YNL224C, strain SQS1, stronger effect = lower value 1 | locus YNL248C, strain rpa49, stronger effect = lower value 1.01 | locus YNL322C, strain KRE1 (second series), stronger effect = lower value 0.99 | locus YNL322C, strain KRE1, stronger effect = lower value 1.01 | locus YNR049C, strain mso1, stronger effect = lower value 0.989 | locus YOR001W, strain rrp6, stronger effect = lower value 0.994 | locus YOR070C, strain gyp1, stronger effect = lower value 0.999 | locus YOR080W, strain dia2, stronger effect = lower value 0.989 | locus YOR083W, strain WHI5 (second series), stronger effect = lower value 0.996 | locus YOR083W, strain WHI5, stronger effect = lower value 1 | locus YOR106W, strain vam3, stronger effect = lower value 1.02 | locus YOR231W, strain MKK1, stronger effect = lower value 0.983 | locus YOR265W, strain rbl2, stronger effect = lower value 0.988 | locus YOR270C, strain vph1, stronger effect = lower value 0.999 | locus YOR290C, strain snf2, stronger effect = lower value 0.992 | locus YPL051W, strain arl3, stronger effect = lower value 0.989 | locus YPL055C, strain LGE1, stronger effect = lower value 0.996 | locus YPL078C, strain atp4, stronger effect = lower value 0.994 | locus YPL106C, strain sse1, stronger effect = lower value 0.995 | locus YPL240C, strain hsp82, stronger effect = lower value 0.995 | locus YPL241C, strain CIN2, stronger effect = lower value 0.995 | locus YPL256C, strain CLN2, stronger effect = lower value 0.959

Reference: PubChem BioAssay AID1159580 (chemical genetic matrix, 2015)
